TRb SRC2 PPI: qHTS for Inhibitors of the Interaction of Thyroid Hormone Receptor and Steroid Receptor Coregulator 2 | Thyroid hormone receptor beta (Homo sapiens), P10828 | TRbeta-SRC2 peptide binding, fluorescence polarization; receptor liganded with 1 µM T3 | Potency, µM (doses to about 106 µM), for inactives: at the top dose activity change, negative = inhibition, actives largely listed as inhibitors | 280,000 compounds, 0.065% hits | AID 1469, 2008;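 note: plate controls were bound peptide for no effect and peptide without receptor for full effect; nearly all actives have a fitted effect of over 50% in size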
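Human TRb LBD (0.6 uM) plus Texas Red-labeled SRC2 peptide (20 nM), 1uM T3, 5% DMSO, 5 hr at ambient temperature. Decreased polarization (555/632 nm) flags inhibition; data normalized to free and bound peptide controls.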
BLM inh-1: qHTS Assay for Inhibitors of Bloom's syndrome helicase (BLM); RecQ-like DNA helicase BLM (Homo sapiens), P54132; recombinant BLM DNA unwinding, fluorescence dequenching; Potency, µM (doses to about 56.1 µM), for inactives: at the highest dose activity change, negative = inhibition, hits mostly inhibitors; 350,000 compounds, 0.2% hits;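 note: plate controls were vehicle for no effect and no enzyme for full effect; nearly all actives have a fitted effect of over 35% in size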
APE1 inh-1: qHTS Assay for Inhibitors of the Human Apurinic/apyrimidinic Endonuclease 1 (APE1); DNA repair nuclease/redox regulator APEX1 (Homo sapiens), P27695; recombinant APE1, TAMRA/BHQ-2 abasic DNA cleavage fluorescence; Potency, µM (doses to about 65.8 µM), for the others: top-dose activity change, negative = inhibition, hits mostly inhibitors; 350,000 compounds, 0.35% hits;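 note: plate controls were vehicle for no effect and reference inhibitor for full effect; nearly all actives have a fitted effect of over 55% in size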
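Readout is kinetic fluorescence (ex 525, em 598 nm) from cleavage of 50 nM TAMRA/BHQ-2 THF abasic duplex by 0.75 nM APE1, compound added 15 min beforehand at RT.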
RECQ1 inh-1: qHTS Assay for Inhibitors of RecQ-Like Dna Helicase 1 (RECQ1). ATP-dependent DNA helicase Q1 (Homo sapiens), P46063. Potency, µM (series often up to 57.3 µM), inactives show at the top dose activity, negative = inhibition, actives largely listed as inhibitors. 240,000 compounds, 0.54% hits. RECQ1 DNA unwinding, red fluorescence kinetic read;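 note: plate controls were vehicle for no effect and no enzyme for full effect; nearly all actives have a fitted effect of over 30% in size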
Target sequence (P46063 whole entry, looked up): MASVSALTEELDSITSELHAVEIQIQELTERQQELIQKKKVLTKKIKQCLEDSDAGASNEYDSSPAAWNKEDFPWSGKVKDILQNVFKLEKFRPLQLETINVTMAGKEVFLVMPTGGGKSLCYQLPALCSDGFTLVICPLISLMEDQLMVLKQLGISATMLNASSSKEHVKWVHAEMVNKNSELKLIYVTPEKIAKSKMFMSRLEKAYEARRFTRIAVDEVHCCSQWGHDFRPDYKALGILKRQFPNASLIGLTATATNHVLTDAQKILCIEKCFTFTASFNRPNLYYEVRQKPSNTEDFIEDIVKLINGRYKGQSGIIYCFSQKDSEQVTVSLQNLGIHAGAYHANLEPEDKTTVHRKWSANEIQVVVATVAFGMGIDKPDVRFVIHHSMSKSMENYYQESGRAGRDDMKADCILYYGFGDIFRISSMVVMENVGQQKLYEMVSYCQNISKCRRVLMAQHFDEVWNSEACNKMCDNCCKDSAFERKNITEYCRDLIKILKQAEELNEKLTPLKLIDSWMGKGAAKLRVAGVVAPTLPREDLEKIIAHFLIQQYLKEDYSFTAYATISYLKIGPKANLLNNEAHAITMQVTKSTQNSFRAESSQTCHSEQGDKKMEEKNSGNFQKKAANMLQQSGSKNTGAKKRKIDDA
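RECQ1T1 50 nM; forked duplex (20 bp + 30-nt ss tails) 200 nM, ATP 2 mM final; pH 8.0, 2 mM MgCl2, 2.5 ug/ml poly(dI-dC); 15 min compound preincubation; discontinuous kinetic read over 2 h at RT.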
RGS12 GoLoco inh: qHTS Assay for Inhibitors of RGS12 GoLoco Motif Activity (Red Fluorophore). Guanine nucleotide-binding protein G(i) subunit alpha-1 (Homo sapiens), P63096. Gai1:RGS12 GoLoco peptide FP, rhodamine, 10 min. Potency, µM (series often up to 61.6 µM), without a hit: at the top dose activity, negative = inhibition, hits mostly inhibitors. 230,000 compounds, 0.44% hits. AID 880, 2007; active = well fitted inhibition curve with a large enough effect, not every such curve was filed as active; inactive = no such curve, though single readings can be large or run the other way; note: nearly all actives have a fitted effect of over 30% in size
TR SRC2 fluor cs: Total Fluorescence Counterscreen for Inhibitors of the Interaction of Thyroid Hormone Receptor and Steroid Receptor Coregulator 2 | TRb/SRC2 Texas Red total fluorescence interference | Potency, µM (doses to about 106 µM), inactives show top-dose fluorescence change, negative = quenching | 280,000 compounds, 0.29% hits; active = well fitted curve in either direction with a large enough effect; inconclusive = small, poorly fitted or top-dose-only effect
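Human TRβ ligand-binding domain (0.6 uM) and Texas Red SRC2 peptide (20 nM) in Tris buffer with 1 uM T3 and 5% DMSO were incubated with pinned compound for 5 hr at ambient temperature. Total fluorescence was computed as S + 2P (555/632 nm).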
APE1 dye cs: Counterscreen for APE1 Inhibitors: Fluorescent Dye Displacement Assay. 480 compounds, 7% hits. Potency, µM (doses to about 28.5 µM), for the others: top-dose activity change, negative = inhibition, actives largely listed as inhibitors. shares compounds with APE1 inh-1. DNA fluorescent dye displacement counterscreen, fluorescence;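 note: loss of thiazole orange fluorescence as the dye is displaced from duplex DNA; 0% = ThO with dsDNA and no compound and -100% = ThO without dsDNA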
EndoIV counter: Counterscreen for APE1 Inhibitors: qHTS Assay for Inhibitors of Endonuclease IV; shares compounds with APE1 inh-1; E. coli Endo IV, fluorogenic AP-site DNA cleavage; Potency, µM (series often up to 27.1 µM), for inactives: at the top dose activity change, negative = inhibition, usual class: inhibitors; 560 compounds, 4% hits;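 note: plate controls were uninhibited enzyme wells for no effect and no enzyme buffer wells for full effect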
APE1 inh-2: Confirmation qHTS Assay for Inhibitors of the Human Apurinic/apyrimidinic Endonuclease 1 (APE1); shares compounds with APE1 inh-1; Potency, µM (doses to about 57.1 µM), without a hit: top-dose activity change, negative = inhibition, usual class: inhibitors; purified APE1, fluorogenic abasic-site DNA cleavage; 750 compounds, 44% hits; note: nearly all actives have a fitted effect of over 30% in size
APE1 FP inh: qHTS FP-Based Assay for Inhibitors of the Human Apurinic/apyrimidinic Endonuclease 1 (APE1); shares compounds with APE1 inh-1; APE1 binding to TAMRA-labelled double-stranded DNA, fluorescence polarization displacement; Potency, µM (doses to about 28.5 µM), for inactives: top-dose activity, negative = inhibition, actives largely listed as inhibitors; 480 compounds, 7% hits
BLM inh-2: qHTS Confirmation Assay for Inhibitors of Bloom's syndrome helicase (BLM); shares compounds with BLM inh-1; BLM DNA unwinding, fluorescence quenching, biochemical; Potency, µM, for inactives: max response, negative = inhibition, actives largely listed as inhibitors; 220 compounds, 40% hits; AID 2585, 2010;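 note: strand separation dequenches TAMRA so unwinding raises red fluorescence; series mostly up to about 69 µM; nearly all actives have a fitted effect of over 45% in size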
RECQ1 inh conf: Confirmation qHTS Assay for Inhibitors of RecQ-Like Dna Helicase 1 (RECQ1) | shares compounds with RECQ1 inh-1 | RECQ1 helicase DNA unwinding, fluorescence | Potency, µM (series often up to 229 µM), without a hit: top-dose activity change, negative = inhibition, most hits filed as inhibitors | 610 compounds, 28% hits | AID 2708, 2010; note: nearly all actives have a fitted effect of over 45% in size
ADP FP counter: Counterscreen for RECQ1 Inhibitors: ADP Fluorescence Polarization Displacement Assay | shares compounds with RECQ1 inh-1 | ADP fluorescence polarization displacement counterscreen | Potency, µM (titrated, usually from 228 µM), for inactives: at the highest dose activity change, negative = inhibition, usual class: inhibitors | 530 compounds, 27% hits; note: nearly all actives have a fitted effect of over 45% in size
RECQ1 inh-2: Confirmation qHTS Assay for Inhibitors of RecQ-Like Dna Helicase 1 (RECQ1) - Round 2 Cherry Picks. Potency, µM (top dose mostly 119 µM), for the others: top-dose activity, negative = inhibition, most hits filed as inhibitors. 1,100 compounds, 15% hits. recombinant RECQ1 DNA unwinding, red fluorescence. shares compounds with RECQ1 inh-1. AID 504841, 2011; note: nearly all actives have a fitted effect of over 50% in size
The depositor's hits bear a star; ? = inconclusive; / = no result shown; ! = not confirmed by another sample; [ ] = remark or other dose. The list is not random: actives were taken first. Their share in the collection is about 0.9%. Unless noted, calls come from the whole dose curve; as a rule, active = well fitted curve in the direction sought with a large enough effect; inconclusive = small, poorly fitted or top-dose-only effect, or another doubt; inactive = no such curve, though single readings can be large; an effect the other way counts as inactive or inconclusive. Unless noted, % is set by controls: 0 for no effect and ±100 for the full control effect; potency is the fitted concentration of half-maximal effect.

SMILES | TRb SRC2 PPI | BLM inh-1 | APE1 inh-1 | RECQ1 inh-1 | RGS12 GoLoco inh | TR SRC2 fluor cs | APE1 dye cs | EndoIV counter | APE1 inh-2 | APE1 FP inh | RECQ1 inh conf | ADP FP counter | RECQ1 inh-2 | others
Cc1cccc(Cn2cnc3c(cnn3-c3ccc(Cl)cc3)c2=O)c1 | -3.6% | -2.0% | / | / | / | -1.1% | / | / | / | / | / | / | /
O=C(O)CCCC(=O)N1CCc2cc(S(=O)(=O)NCc3ccc(F)cc3)ccc21 | -1.7% | -13.5% | 19.4% | -7.9% | -11.3% | -2.0% | / | / | / | / | 11.7% | 6.5% | /
CSc1nc(NCCOCCO)c2sc3nc(-c4ccco4)c4c(c3c2n1)CCC4 | 7.9% | 25.1µM* | 31.6µM* | 25.1µM* | 62.6% | ? | 12.6µM* | -9.7% | 12.6µM* | -7.2% | / | / | ? | BLM inh-2=?
COc1cc(N(C)C)cc(CN(C)CCc2ccc([N+](=O)[O-])cc2)c1O | ? | 14.1µM* | 3.16µM* | 10µM* | / | -15.8% | -0.1%[57.1 µM] | 2.8%[57.1 µM] | ? | -8.6%[57.1 µM] | 100µM* | ? | 50.1µM*
CCOc1ccc(NC(=O)CCCc2nnc3n(C)c(=O)c4sccc4n23)cc1 | -6.9% | -0.7% | / | / | / | -1.8% | / | / | / | / | / | / | /
COc1ccccc1CNC(=O)CCCn1c(=O)c2ccccc2n(CC(=O)Nc2c(C)cc(C)cc2C)c1=O | 3.5% | -0.3% | / | / | / | 12.7% | / | / | / | / | / | / | /
O=c1cc(CSc2ccccc2)[nH]c2ccc(F)cc12 | 1.5% | -3.0% | / | / | / | -3.2% | / | / | / | / | / | / | /
CCn1cc(C(=O)O)c(=O)c2cc3c(cc21)OCO3 | -0.7% | -1.7% | 2.4% | -2.0% | -10.5% | 0.7% | / | 2.8%[57.1 µM] | -11.7% | / | / | / | /
CCn1c(SCc2nc3sc(C(=O)O)c(C)c3c(=O)[nH]2)nc2ccccc21 | 0.0% | 66.9% | 20µM* | ? | 76.4% | -10.7% | / | / | ? | / | / | / | /
CC1(C)Cc2c(sc3[nH]c(=S)n(Cc4ccco4)c(=O)c23)CO1 | 3.0% | -8.8% | 35.5µM* | ? | 52.9% | -14.6% | -7.1% | 7.8% | -4.6%[24.4 µM] | ? | / | / | 0.6%
CC(C)CNC1=CC(=O)CC(c2ccco2)C1 (stereo unspecified) | -5.6% | -22.6% | 6.31µM* | 11.2µM* | -3.5% | -15.8% | 0.8% | 10.5% | -11.0%[24.4 µM] | -17.4% | ? | ? | ?
C=C/C(C)=C/[C@@]1(C)SC(=O)C(C)=C1O | 4.3% | / | 3.16µM* | 8.91µM* | 7.1% | -8.5% | / | -19.7%[57.1 µM] | 2µM* | / | 39.8µM* | 11.2µM* | /
CNC[C@H](O)c1ccc(O)c(O)c1 | 1.4% | -2.5% | 7.94µM*! | 17.8µM*! | 11.4% | 0.7% | -2.6%[57.1 µM] | 30.8%[57.1 µM] | ? | -5.3%[57.1 µM] | ? | 14.1µM* | /
COc1ccc(N2Cc3cccc(C(=O)N4CCN(C(=O)c5ccco5)CC4)c3C2=O)cc1 | 3.3% | 17.8µM* | 10.6µM* | 10µM* | 5.9% | -6.8% | / | / | 28.2µM* | / | 39.8µM* | ? | 15.8µM* | BLM inh-2=22.9µM*
COc1ccc2c(c1)c(=O)oc1cc(OCC(=O)N3CCc4ccccc4C3)ccc12 | -0.6% | -19.1% | 10µM* | 14.1µM* | -12.1% | -4.6% | -3.1% | ? | 3.98µM* | -28.7% | -7.1%[114 µM] | 0.3%[91.9 µM] | ?
Cc1c(C(=O)N(C)C)sc2c1c(=O)n(-c1ccc(F)cc1)c(=O)n2Cc1cc(=O)n2ccccc2n1 | 3.7% | -0.2% | / | / | / | -0.8% | / | / | / | / | / | / | /
Cc1nn(CC(=O)NC2CC2)c(=O)c2cc3ccccc3n12 | 8.0% | 0.4% | / | / | / | ? | / | / | / | / | / | / | /
